Assay outcomes (PubChem)
In the library only some 1.8% were active in any assay of this set; here they are far more common.
GSTO1 inh: GSTO1 inhibition, counter-screen for RBBP9 inhibitors; P78417; recombinant GSTO1, activity-based probe fluorescence polarization; inhibition, % at 5.96 µM; actives 1.1% (n = 300,000); AID 1974;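 active means inhibition above the campaign mean inhibition plus 3 SD, cut at about 35% in these data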;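 further: 0% = GSTO1-1 with DMSO and 100% = wells lacking GSTO1-1 enzyme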
Target sequence (P78417 whole entry, looked up): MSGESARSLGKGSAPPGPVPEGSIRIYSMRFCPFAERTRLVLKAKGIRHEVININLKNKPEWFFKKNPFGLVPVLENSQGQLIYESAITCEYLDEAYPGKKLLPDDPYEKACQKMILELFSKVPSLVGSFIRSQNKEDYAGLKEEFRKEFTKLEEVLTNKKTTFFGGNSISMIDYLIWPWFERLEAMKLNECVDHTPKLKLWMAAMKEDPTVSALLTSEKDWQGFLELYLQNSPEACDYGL
PAD4 FP inh: PAD4 (human) enzyme inhibition | inhibition, % at 6.36 µM | recombinant PAD4, RCA probe fluorescence polarization | Q9UM07 | actives 0.41% (n = 330,000);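 active means percent inhibition above a cutoff equal to the mean of all tested compounds plus 3 SD, cut at about 15% in these data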;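 further: 0% = PAD4 with RCA probe and DMSO and 100% = probe without PAD4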
LYPLA2 counter: blocks human lysophospholipase 2, a PME1 counter-screen; O95372; recombinant LYPLA2, FP-Rh probe fluorescence polarization; inhibition, % at 5.9 µM; actives 0.38% (n = 320,000);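 active means inhibition above the screen-wide mean plus 3 SD, limit set per campaign, cut at about 26% in these data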;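 further: 0% = LYPLA2 with DMSO and 100% = wells lacking LYPLA2 enzyme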
Target sequence (O95372 whole entry, looked up): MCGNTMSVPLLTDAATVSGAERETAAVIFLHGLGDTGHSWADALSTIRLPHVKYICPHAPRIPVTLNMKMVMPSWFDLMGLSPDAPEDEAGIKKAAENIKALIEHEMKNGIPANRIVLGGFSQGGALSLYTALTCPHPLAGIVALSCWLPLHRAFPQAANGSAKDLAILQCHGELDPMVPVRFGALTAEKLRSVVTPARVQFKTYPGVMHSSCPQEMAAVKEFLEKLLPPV
LYPLA1 counter: LYPLA1 (human) inhibition in PME1 counter-screen. actives 0.16% (n = 320,000). AID 2174. recombinant LYPLA1, FP-Rh probe fluorescence polarization. inhibition, % at 5.9 µM;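 active means inhibition above the mean of all tested compounds plus 3 SD, set per campaign, cut at about 14% in these data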;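 further: inhibitors block serine hydrolase probe labeling of LYPLA1 so polarization falls; 0% = enzyme with DMSO and 100% = wells lacking LYPLA1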
Fam108B counter: Fam108B inhibition, counter-screen for RBBP9 inhibitors; recombinant Fam108B, FP-Rh probe fluorescence polarization; actives 0.33% (n = 300,000); inhibition, % at 9.51 µM;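 active means inhibition above the screen mean inhibition plus 3 SD, computed separately per campaign, cut at about 18% in these data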;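 further: inhibitors lower polarization as less probe binds the enzyme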
PME-1 primary: blocks human protein phosphatase methylesterase 1 | Q9Y570 | recombinant PME-1, FP-Rh probe fluorescence polarization | inhibition, % at 5.9 µM | actives 0.53% (n = 320,000) | AID 2130;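 active means inhibition above the campaign mean of all compounds plus 3 SD, cut at about 26% in these data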;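 further: competitive labeling of PME-1 active site by serine hydrolase directed probe; 0% = PME-1 with DMSO and 100% = wells lacking PME-1 enzyme; inhibitors block probe labeling so polarization falls and inhibition rises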
LYPLA1 confirm: counter-screen for PME1 inhibitors: confirmation of human LYPLA1 inhibitors | shares compounds with LYPLA1 counter | recombinant LYPLA1, FP-Rh probe fluorescence polarization | inhibition, % at 5.9 µM | actives 69% (n = 480) | AID 2233;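 active means mean inhibition across replicates above the hit cutoff set in the primary screen, cut at about 15% in these data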;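 further: loss of FP-Rh probe labeling of LYPLA1 seen as lower polarization; 0% = LYPLA1 with DMSO and 100% = wells lacking LYPLA1 enzyme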
An asterisk follows results filed as active; / = no result given.

SMILES	GSTO1 inh	PAD4 FP inh	LYPLA2 counter	LYPLA1 counter	Fam108B counter	PME-1 primary	LYPLA1 confirm
O=C(Nc1ccccc1Cl)c1c(F)c(F)c(F)c(F)c1F	-4.3	-1.3	-1.8	1.9	5.1	-0.3	/
Cc1cc2oc(=O)cc(CN3CCN(C/C=C/c4ccccc4)CC3)c2cc1O	-4.6	1.6	17.5	20.4*	0.5	6.4	18.3*
NCc1cccc(CNc2ccc([N+](=O)[O-])cc2C(N)=O)c1	0.1	-1.0	3.7	2.4	-0.5	5.7	/
Cc1cccc(NC(=O)COc2coc(CN3CCN(c4ccccc4)CC3)cc2=O)c1	7.9	-1.2	5.7	1.0	-3.4	2.1	/
Cc1cc(N/N=C\c2ccccc2)nc(-c2ccccc2O)n1	-7.8	-0.1	-15.7	-10.1	8.2	-6.8	/
CCCCCCCCN1[C@@H](CC(=O)OC)c2cc(F)ccc2S1(=O)=O	5.8	2.6	5.5	1.6	5.1	-3.1	/
O=C(O)c1ccccc1O	3.6	-8.9	-3.5	-2.2	-3.7	-4.2	/
CC(C)c1ccc(-c2nc3c([nH]2)c(=O)n(C)c(=O)n3C)cc1	-1.1	5.1	4.3	2.0	-2.2	11.9	/
O=C(Nn1cnc2ccccc2c1=O)c1ccccc1Cl	1.4	-3.2	2.6	-0.3	-1.6	4.6	/
O=P1(Nn2cnnc2)C=C(c2ccccc2)OC(c2ccccc2)=C1	0.3	1.0	18.0	16.7*	4.4	-1.3	0.5
COC(=O)C1(CC2CC(c3cccc(Br)c3)=NO2)CCN(C(=O)OC(C)(C)C)CC1 (centres undefined)	5.4	5.1	4.5	23.5*	0.5	-3.5	30.8*
COc1ccc(-c2nnc(Nc3nc4c(OC)cccc4s3)o2)cc1	-24.6	-8.3	18.0	17.4*	1.5	-27.0	41.4*
CC(C)Cn1c(CCNC(=O)c2ccco2)nc2ccccc21	-0.6	-4.3	2.5	-1.4	1.3	-6.5	/
CN(C(=O)C1CC1)C1CCS(=O)(=O)C1 (centres undefined)	-9.8	1.8	2.1	0.3	0.9	-3.0	/
C=CCNC(=S)Nc1ccc2nsnc2c1	16.4	-9.0	11.1	3.1	0.6	1.1	/
CCN(c1ccccc1)S(=O)(=O)c1ccc(OC)c(NC(=O)CN(C)C)c1	-2.6	0.1	4.3	14.9*	-0.5	1.4	7.3
CCOC(=O)C1CCN(S(=O)(=O)c2ccc3c(c2)CC(C)N3C(=O)C2CCC2)CC1 (centres undefined)	-6.9	-0.2	2.7	16.0*	2.9	0.1	23.6*
CC1Cc2cc(S(=O)(=O)N3CCC(C(=O)N(C)Cc4ccco4)CC3)ccc2N1C(=O)C1CCC1 (centres undefined)	-10.1	-2.4	11.1	19.2*	3.8	3.2	28.8*
O=C(O)c1cc(Cl)ccc1-c1ccc(/C=C/c2cc(C(F)(F)F)[nH]c(=O)n2)o1	-7.9	1.5	31.4*	17.7*	6.0	0.4	0.0
COc1ccc(-c2cc(C(=O)Nc3ccc(C(N)=O)cc3)c3ccccc3n2)cc1	-8.3	-3.3	-43.8	-24.2	-18.2	-29.1	/
CCCCCCCNC(=O)C1(CC2CC(c3ccc(Cl)cc3)=NO2)CCN(C(=O)CCCCCBr)CC1 (centres undefined)	12.4	-1.8	-3.2	-2.3	1.2	6.6	/
COc1ccc([C@H]2CC(=O)C=C(c3ccc(C)c([N+](=O)[O-])c3)C2)cc1	/	-4.0	14.7	17.8*	/	4.9	17.5*
CC(=O)c1sc(NC(=O)C2CCN(C(=O)c3ccc(F)cc3)CC2)nc1-c1ccccc1	4.6	-4.8	19.8	20.4*	0.0	11.9	28.6*
CO/N=C/c1ccc(N2CCOCC2)c([N+](=O)[O-])c1	8.8	0.2	0.2	1.9	-0.2	-5.8	/
NC(=O)C1=C[C@H](c2ccc(C(F)(F)F)cc2)C[C@H](OCc2ccc(CO)cc2)O1	3.5	-7.1	13.1	29.8*	3.0	13.7	34.5*
SMILES	GSTO1 inh	PAD4 FP inh	LYPLA2 counter	LYPLA1 counter	Fam108B counter	PME-1 primary	LYPLA1 confirm
O=C1C(=O)c2c(C(=O)c3ccccc3)coc2-c2ccccc21	31.6	-12.6	18.2	4.2	13.8	14.4	/
COCc1cc(C)nc2sc(C(=O)Nc3cccc(OC)c3)c(N)c12	-7.7	3.2	-0.3	-1.2	-1.7	2.0	/
CC1CCN(S(=O)(=O)c2ccc3c(c2)CC(C)N3C(=O)C2CCC2)CC1 (centres undefined)	-11.0	-2.5	4.5	25.0*	6.4	11.0	33.8*
CCCCCNCc1ccc(Cl)cc1	-0.2	-1.5	2.6	-0.1	-0.2	4.1	/
CCN(CC(=O)NCc1ccc(Cl)cc1)C(=O)c1cc(S(=O)(=O)N2CCOCC2)ccc1C	/	0.7	/	/	/	/	/
O=c1ccc2ccc(Oc3ccc([N+](=O)[O-])cc3[N+](=O)[O-])cc2o1	5.3	4.5	58.3*	39.7*	2.4	42.1*	40.2*
CC(=O)N1C(=O)c2cccc3cccc(c23)C(=O)N1C(C)=O	2.2	1.8	2.0	0.7	1.6	7.6	/
O=S(=O)(c1ccc2ccccc2c1)N1CCOCC1	-1.2	-1.5	3.9	-0.1	0.3	2.7	/
COc1ccc(-n2c(C)c([N+](=O)[O-])c3ccc(O)c(CN4CCCCC4)c32)cc1	10.3	0.5	24.6	54.1*	3.1	19.2	65.0*
O=C1/C(=C/c2cccc([N+](=O)[O-])c2)Oc2cc(O)ccc21	11.4	3.0	10.1	16.9*	14.3	3.5	14.6*
CCCCc1cc(=O)oc2cc(OCc3cc(OC)c(OC)c(OC)c3)c(Cl)cc12	-2.2	1.1	19.5	16.3*	-2.5	2.3	27.3*
COc1ccc(C(=O)Oc2cccc(Nc3ncnc4ccccc34)c2)cc1OC	-7.3	-2.2	5.8	15.7*	-3.8	-7.5	14.7*
CCOC(=O)c1ccc(Oc2c(C)oc3c(CN4CCN(C)CC4)c(O)ccc3c2=O)cc1	-5.3	2.5	13.0	16.8*	0.4	-10.0	16.6*
Nc1ncnc2c1ncn2[C@@H]1O[C@H](CNC(=O)[C@H]2CCC(=O)N2)[C@@H](O)[C@H]1O	/	1.5	/	/	/	/	/
CC(=O)N1CCN(C(=O)COc2ccc(N(C)S(=O)(=O)c3cccs3)cc2)CC1	0.4	4.2	3.9	23.8*	-1.1	6.0	-1.8
O=C(c1ccc(-c2ccccc2)c(F)c1)C1CCCN(C(=O)c2cncs2)C1 (centres undefined)	2.9	-1.1	22.4	31.7*	3.4	7.4	51.6*
